Among the data in PubChem BioAssay (EPA / NIEHS) are AC50 and outcome values, retold here.

The nature of test [1]: CCTE_Shafer_MEA_dev_firing_rate_mean: CCTE's Neural Network Formation Assay for Mean Firing Rate, Shafer Lab (AID 2284031).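 As to AC50: curve fitted for loss of firing so AC50 reflects decreased mean firing rate.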 Summed up: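 Extracellular spike frequency, AUC over DIV 5–12 recordings, in rat cortical neuron MEA cultures dosed from plating; loss direction vs DMSO.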
Test [2] is described as follows: CCTE_Shafer_MEA_dev_per_burst_spike_percent: CCTE's Neural Network Formation Assay for Percent of Spikes in a Burst, Shafer Lab (AID 2284032).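 As to AC50: fitted as a decrease in burst spike percentage below DMSO baseline.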 Summed up: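 Value is trapezoidal AUC over recordings on days 5, 7, 9 and 12 of the well-mean fraction of spikes falling in single-electrode bursts; rat cortical cultures exposed continuously from plating, treatment renewed DIV 5 and 9, fitted downward against DMSO.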

Test [3] in a line: CCTE_Shafer_MEA_dev_active_electrodes_number: CCTE's Neural Network Formation Assay for Number of Active Electrodes, Shafer Lab (AID 2284040; active = hit-call score of the fitted dose curve at least 0.9, where 1 is the maximum;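 as to AC50: potency for loss of active electrodes versus DMSO so lower counts are hits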). A digest of the protocol:
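Developing rat cortical networks on MEAs, exposed DIV 0–12. Value is the AUC of active-electrode counts (≥5 spikes/min) from days 5, 7, 9, 12, relative to DMSO.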

The nature of test [4]: CCTE_Shafer_MEA_dev_burst_rate: CCTE's Neural Network Formation Assay for Burst Rate, Shafer Lab (AID 2284042).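 As to AC50: potency for loss of burst rate below DMSO control.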 Summed up:
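Exposure ran continuously over 12 days of network development in rat cortical cultures, with compound refreshed during full media changes on DIV 5 and 9. Single-electrode bursts per recording time, well-mean over active electrodes, trapezoidal AUC across days 5–12, fitted downward relative to DMSO.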

Test [5] can be described thus: CCTE_Shafer_MEA_dev_bursting_electrodes_number: CCTE's Neural Network Formation Assay for Number of Bursting Electrodes, Shafer Lab (AID 2284043; active = hit-call score of the fitted dose curve at least 0.9, where 1 is the maximum;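 as to AC50: potency is for loss of bursting electrodes relative to DMSO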). Summed up:
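Number of electrodes reaching ≥1 burst every 2 min was recorded at DIV 5, 7, 9 and 12 and collapsed as trapezoidal area under the curve. Cultures were rat cortical neurons on MEA plates, dosed continuously from plating with medium and treatment refreshed on DIV 5 and 9.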

A short description of test [6]: CCTE_Shafer_MEA_dev_per_burst_interspike_interval: CCTE's Neural Network Formation Assay for Burst Interspike Interval, Shafer Lab (AID 2284044).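 As to AC50: potency for a decrease of within-burst interspike interval below DMSO level.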 Summed up: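 Mean interspike interval within single-electrode bursts, averaged over bursting electrodes, from rat cortical cultures on MEA plates recorded on days 5, 7, 9 and 12. Continuous compound exposure from plating; trapezoidal AUC fitted downward relative to DMSO.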

A short description of test [7]: CCTE_Shafer_MEA_dev_burst_duration_mean: CCTE's Neural Network Formation Assay for Mean Burst Duration, Shafer Lab (AID 2284045).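 As to AC50: curve fitted for loss meaning shorter burst duration than DMSO.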 Summed up: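 Mean single-electrode burst duration (first to last spike), averaged over bursting electrodes per well, then integrated as area-under-curve across recordings at days 5, 7, 9 and 12. Rat cortical cultures on MEAs, compound present from plating, refreshed at feeds.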

Test [8] in a line: CCTE_Shafer_MEA_dev_interburst_interval_mean: CCTE's Neural Network Formation Assay for Mean Interburst Interval, Shafer Lab (AID 2284046).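 Also: well-mean interburst interval of bursting electrodes as AUC over four recording days; curve fitted for decrease in interburst interval relative to DMSO.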 Summed up:
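Primary rat cortical neurons on PEI-coated 48-well MEA plates (laminin added with cells at plating) (16 electrodes/well), exposed from plating day 0 with renewal at DIV 5 and 9. Mean inter-burst interval averaged over bursting electrodes, AUC across days 5, 7, 9, 12; DMSO baseline.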

A short description of test [9]: CCTE_Shafer_MEA_dev_inter_network_spike_interval_mean: CCTE's Neural Network Formation Assay for Mean Inter-network Spike Interval, Shafer Lab (AID 2284047).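 As to AC50: potency for a decrease in mean inter-network spike interval below DMSO.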 Summed up: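 Mean time between consecutive network-spike peaks, recorded extracellularly (adaptive spike detection) on DIV 5, 7, 9 and 12, summarized as trapezoidal AUC. Rat cortical cultures on MEAs dosed continuously days 0–12, re-dosed at feeds; loss-of-signal fit relative to DMSO.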

The nature of test [10]: CCTE_Shafer_MEA_dev_network_spike_number: CCTE's Neural Network Formation Assay for Number of Network Spikes, Shafer Lab (AID 2284048).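 Also: synchronized bursts across electrodes counted on days 5 7 9 12 and integrated as AUC.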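 As to AC50: fit as a loss of signal meaning fewer network spikes than DMSO.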 A digest of the protocol:
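Number of network spikes (coordinated firing across electrodes) recorded on days 5, 7, 9 and 12 and summarised as area under the curve. Rat cortical cultures on MEA, continuous compound exposure with full medium/treatment exchange at DIV 5 and 9.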

Test [11] in a line: CCTE_Shafer_MEA_dev_network_spike_peak: CCTE's Neural Network Formation Assay for Mean Number of Electrodes in Network Spike, Shafer Lab (AID 2284049).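 As to AC50: fitted for loss of signal meaning fewer electrodes in network spikes than DMSO.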 Summed up: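 Rat cortical primary culture, 1.5 x 10^5 cells/well, 48-well MEA (16 electrodes/well). Dosing day 0 through DIV 12, full media/compound exchange DIV 5, 9. AxIS adaptive spike detection; AUC over days 5/7/9/12; loss-of-signal vs DMSO.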

A short description of test [12]: CCTE_Deisenroth_AIME_384WELL_CTox_Active: Cytotoxicity Assessment (CTOX) in CCTE's 384-well Estrogen Receptor Transactivation Assay with AIME metabolic competence (metabolism positive), Deisenroth Lab (AID 2284037; active = hit-call score of the fitted dose curve at least 0.9, where 1 is the maximum;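 also: chemicals first conditioned 2 h by alginate-bound induced rat liver S9 before cells; activity means signal loss indicating cell death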). Summed up:
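Cytotoxicity in VM7Luc4E2 breast cells, 24 hour, measured as protease-substrate fluorescence loss, after 2-hour metabolic conditioning with induced rat hepatic S9 in alginate microspheres. Concentrations 0.002 - 200 uM, 10 points, bidirectional fitting.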

The target in test [13] is Estrogen receptor (Homo sapiens) (UniProt P03372). Put plainly: CCTE_Deisenroth_AIME_384WELL_LUC_Inactive: CCTE's 384-well Estrogen Receptor Transactivation Assay without AIME metabolic competence (ERTA luciferase; metabolism negative), Deisenroth Lab (AID 2284038; active = hit-call score of the fitted dose curve at least 0.9, where 1 is the maximum;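 also: VM7Luc4E2 breast cells given medium preincubated 2 h with S9-free microspheres; hits raise estrogen receptor luciferase signal so potencies reflect agonists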). A digest of the protocol:
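Metabolism-negative mode: AIME lids stamped in alginate-water, no hepatic S9. 2 h chemical incubation → medium onto VM7Luc4E2 ERTA, 24 h. Readout luciferase luminescence; gain-of-signal fit vs 17beta-estradiol. Conc. 0.002 - 200 uM.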

Test [14] in a line: CCTE_Deisenroth_AIME_384WELL_CTox_Inactive: Cytotoxicity Assessment (CTOX) in CCTE's 384-well Estrogen Receptor Transactivation Assay without AIME metabolic competence (metabolism negative), Deisenroth Lab (AID 2284039; active = hit-call score of the fitted dose curve at least 0.9, where 1 is the maximum;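 also: cell viability via live-cell protease substrate cleaved to fluorescent probe; loss of fluorescence signal means loss of viability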). A digest of the protocol: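 Fluorescent protease-substrate viability readout after 24 h exposure of VM7Luc4E2 cells to conditioned medium. Chemicals (0.002–200 uM) first sat 2 h over alginate-water beads, no S9. Data fitted bidirectionally, loss of signal meaning viability loss.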

In test [15] the target is Estrogen receptor (Homo sapiens) (UniProt P03372). Nature of the test: CCTE_Deisenroth_AIME_384WELL_LUC_Shift: CCTE's 384-well Estrogen Receptor Transactivation Assay with AIME metabolic competence data shift (ERTA luciferase; difference in metabolism positive and negative), Deisenroth Lab (AID 2284041).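 Also: shift is response with S9 minus without S9 so positive means metabolism raised ER signal.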 A digest of the protocol:
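Test chemicals (0.002–200 uM, 10-point) were pre-incubated 2 h with alginate microspheres containing phenobarbital/beta-naphthoflavone-induced male Sprague Dawley rat liver S9 or water, then medium was transferred to VM7Luc4E2 cells for 24 h luciferase readout; shift = S9-positive minus S9-negative normalized response.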

Test [16] is described as follows: CCTE_Shafer_MEA_acute_cross_correlation_HWHM: CCTE's Neural Acute Assay for Cross Correlation at Half Width at Half Maximum, Shafer Lab (AID 2284026).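 Also: percent change per well from pre-dose baseline in spike cross-correlogram half width; hits are a decrease in cross-correlogram half width relative to DMSO.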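 As to outcome: spontaneous network firing of rat primary cortical neurons on multiwell microelectrode arrays.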 Summed up: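 Per-well percent change in cross-correlogram half width at half maximum, derived from 40-min recordings before and after compound (0.03-40 uM) at 37 C. Cultures were rat cortical neurons, DIV 13 or 15, with adaptive spike detection at 8x rms.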

A short description of test [17]: CCTE_Shafer_MEA_acute_synchrony_index: CCTE's Neural Acute Assay for Synchrony, Shafer Lab (AID 2284027).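 Also: network synchrony index of spontaneous spiking in primary rat cortical neurons on MEAs; fitted for loss of signal so actives lower synchrony relative to DMSO.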 A digest of the protocol: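 Acute exposure of rat primary cortical neurons (DIV 13 or 15) at 0.03-40 uM. Synchrony index, 40 min before vs after, as % change relative to DMSO control.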

Structures are written as SMILES. Several values for one entry are separate records, joined by “and”; a condition that tells them apart may be missing. Equal entries are not always repeated. Records with an inconclusive call do not appear. Some compounds were tested as several samples or in several runs, with calls that do not always agree. Activity calls are given as the source filed them. The calls were made as follows, unless noted: active = hit-call score of the fitted dose curve at least 0.9, where 1 is the maximum; inactive = score below 0.9.

As usually defined, the AC50 is the midpoint of the concentration-response curve, whichever way the signal moves.

Sequence of Estrogen receptor (Homo sapiens) (P03372 whole entry, looked up): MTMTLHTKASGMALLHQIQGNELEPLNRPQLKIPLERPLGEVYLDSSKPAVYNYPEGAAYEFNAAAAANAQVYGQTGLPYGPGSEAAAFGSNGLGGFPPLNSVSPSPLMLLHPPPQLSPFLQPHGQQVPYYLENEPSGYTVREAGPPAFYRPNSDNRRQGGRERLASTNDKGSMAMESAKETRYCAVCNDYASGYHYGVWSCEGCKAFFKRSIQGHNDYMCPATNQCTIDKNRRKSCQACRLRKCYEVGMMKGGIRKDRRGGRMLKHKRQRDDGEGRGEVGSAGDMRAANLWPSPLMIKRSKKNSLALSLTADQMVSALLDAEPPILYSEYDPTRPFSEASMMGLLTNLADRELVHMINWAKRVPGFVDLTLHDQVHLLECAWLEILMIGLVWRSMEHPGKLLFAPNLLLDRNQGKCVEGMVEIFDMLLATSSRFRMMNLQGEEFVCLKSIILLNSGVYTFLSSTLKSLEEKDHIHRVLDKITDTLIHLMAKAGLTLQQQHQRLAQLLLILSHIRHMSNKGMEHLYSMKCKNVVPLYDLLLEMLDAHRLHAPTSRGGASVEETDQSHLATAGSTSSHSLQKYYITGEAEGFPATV

As to `CN(C)C(=S)SSC(=S)N(C)C`, the AC50 is 7.36 nM (active) in test [1]; 10.3 nM (active) in test [2]; 0.011 µM (active) in [3]; 12.7 nM (active) in test [4]; 9.33 nM (active) in test [5]; 22.7 nM (active) in test [6]. In addition, the AC50 was 1.55 nM (active) in test [7]; 11.6 nM (active) in test [8]; 11.6 nM (active) in [9]; 5.54 nM (active) in [10]; 0.0107 µM (active) in test [11].

With `COc1cnc(OC)n2nc(NS(=O)(=O)c3c(OCC(F)F)cccc3C(F)(F)F)nc12`, the result in test [12] and in test [14] was inactive. Also, the values for the AC50 in test [13] and in test [15] were 13.7 µM (active) and 28 µM (active), respectively.

Regarding `N#Cc1nn(-c2c(Cl)cc(C(F)(F)F)cc2Cl)c(N)c1S(=O)C(F)(F)F` (centres undefined), the AC50 in test [16] is 13.3 µM (active) and 24.6 µM (active); in test [17] it was 33.4 µM (active) and 23.4 µM (active). The compound was called inactive in test [1], in [2], in test [3], in test [4], in test [5] and in test [6]. Moreover, the outcome in [7], in test [8], in [9], in test [10] and in test [11] was inactive.

For the compound `O=C(O)COc1nc(Cl)c(Cl)cc1Cl`, the call in test [13] and in test [15] was inactive.

In the case of `CO/C=C(/C(=O)OC)c1ccccc1Oc1cc(Oc2ccccc2C#N)ncn1`, the compound was classed as inactive in [16]. For the same compound, the AC50 in [17] was 10.7 µM (active); in [1], 925 nM (active) and 1.71 µM (active); in test [2], 1.64 µM (active) and 1.26 µM (active); in test [3] it was 1.52 µM (active) and 1.07 µM (active); in test [4] it was 1.14 µM (active) and 1.39 µM (active); in test [5], 1.42 µM (active) and 912 nM (active). Besides, the AC50 in [6] is 2.3 µM (active) and 2.54 µM (active); in test [7] it was 1.55 µM (active) and 2.03 µM (active); in test [8] it was 2.29 µM (active) and 1.06 µM (active); in test [9], 1.64 µM (active) and 17 nM (active); in test [10], 948 nM (active) and 767 nM (active); in test [11], 1.48 µM (active) and 1.44 µM (active).

For `C=CCC1=C(C)[C@@H](OC(=O)[C@@H]2[C@@H](C=C(C)C)C2(C)C)CC1=O`, the AC50 in test [16] was 36.2 µM (active); in [17] it was 27.2 µM (active); in [3], 6.82 µM (active); in test [5] it was 10000 nM (active); in test [11], 10 µM (active). The call in test [1], in test [2], in test [4], in test [6], in test [7] and in test [8] was inactive. Besides, the result in test [9] and in test [10] was inactive.

Turning to `Cc1ccc(-c2c(Cl)nc(C#N)n2S(=O)(=O)N(C)C)cc1`, the compound was classed as inactive in test [16], in test [17], in [6], in test [7], in [8] and in [9]. The AC50 in test [1] is 18000 nM (active); in [2], 18300 nM (active); in test [3], 39 µM (active); in test [4], 15200 nM (active); in test [5], 22300 nM (active); in test [10], 30200 nM (active). The AC50 in test [11] is 21.8 µM (active).

Turning to `O=C(O)c1nc(Cl)ccc1Cl`, the call in [16], in test [17], in test [13] and in test [15] was inactive.

Regarding `COP(N)(=O)SC` (centres undefined), the call in test [16], in test [17], in test [1], in [2], in test [13] and in test [3] was inactive. Further, the outcome in [15], in test [4], in test [6], in test [7], in [8] and in test [9] was inactive. Also, the compound was classed as inactive in [10] and in [11]. The AC50 in [5] was 90.1 nM (active); in test [11], 15 µM (active).
